Source: PubChem BioAssay (NCATS)
Results filed as inconclusive are left out. Activity calls are given as the source filed them. The call rests on the fitted dose curve; in most records, active means well fitted inhibition curve with a large enough effect; inconclusive means small, poorly fitted or top-dose-only effect; inactive means flat fitted curve, though single readings scatter.

test system: CRL-7250; test: qHTS assay to identify novel small-molecules to repurpose for Merkel cell carcinoma treatment (AID 1296009); conditions: MCC and control cell lines, CellTiter-Glo viability, 72 h; series mostly up to 92 µM; activity change, negative = cytotoxicity: at the top concentration; further: nearly all actives have a fitted effect of over 60% in size
Method in brief: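 Cells exposed to NPC (8-point) and MIPE (11-point) compound dilutions for 72 hr at 37 degree celsius; viability read by CellTiter-Glo luminescence, normalized to no-cell and DMSO in-plate controls.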

Structure (SMILES) | outcome
C[C@H](N)C(=O)N[C@@H](Cc1ccc(O)cc1)C(=O)N1CCC[C@H]1C(=O)NCC(=O)N[C@@H](CCCCN)C(=O)N[C@@H](Cc1ccccc1)C(N)=O | inactive [at 9.27 µM]
COc1c(CCC(=O)O)cccc1O[C@@H]1O[C@H](CO)[C@@H](O)[C@H](O)[C@H]1O | inactive
COc1cc(C(=O)O)ccc1OC1OC(CO)C(O)C(O)C1O (stereo not drawn) | inactive
COc1cc(/C=C/C(=O)O[C@H]2[C@H](OC(=O)/C=C/c3cc(OC)c(O)c(OC)c3)O[C@H](CO[C@@H]3O[C@H](CO)[C@@H](O)[C@H](O)[C@H]3O)[C@@H](O)[C@@H]2O)ccc1O | inactive [at 17.4 µM]
C=C1CC[C@H]2[C@@](C)(CCC(O)[C@@]2(C)CO)[C@@H]1C/C=C(/C(=O)O)C(O)CO (stereo partly drawn) | inactive
COc1ccc2c(c1)O[C@H](O[C@@H]1O[C@H](CO)[C@@H](O)[C@H](O)[C@H]1O)C(=O)N2 | inactive
OC[C@@]1(O)CO[C@@H](OC[C@H]2O[C@@H](Oc3ccccc3)[C@H](O)[C@@H](O)[C@@H]2O)[C@@H]1O | inactive
C=CC1C(O[C@@H]2O[C@H](CO)[C@@H](O)[C@H](O)[C@H]2O)OC=C(C(=O)OC)C1CC(=O)O (stereo partly drawn) | inactive [at 17.4 µM]
COc1ccc(CN2C(=O)C(=O)c3cc(S(=O)(=O)N4CCC[C@H]4COc4cccnc4)ccc32)cc1 | inactive
COc1cc(/C=C/C(=O)O[C@H]2[C@H](O)[C@@H](CO)O[C@@]2(CO)O[C@H]2O[C@H](CO)[C@@H](O)[C@H](O)[C@H]2O)cc(OC)c1O | inactive [at 17.4 µM]
COC(=O)c1cc(OC)cc(OC)c1C(=O)c1c(OC)cc2c(c1O)C1CCC(O)C(C)(O2)O1 (stereo not drawn) | inactive [at 17.4 µM]
C/C=C(\C)C(=O)OC1CC2C(CC=C3CC(OC4CC(OC)C(OC5CC(OC)C(OC6CC(OC)C(OC7CC(OC)C(OC8CC(OC)C(OC9OC(CO)C(O)C(O)C9O)C(C)O8)C(C)O7)C(C)O6)C(C)O5)C(C)O4)CCC32C)C2(O)CCC(C(C)=O)C12C (stereo not drawn) | inactive [at 9.27 µM]
C=C1C(=O)OC2/C=C(\C)CC/C=C(\C(=O)O)CC/C=C(\C)CCC12 (stereo not drawn) | inactive
C[C@@H](c1ccccc1)N(C(N)=NC#N)c1cccc2ncccc12 | inactive
NS(=O)(=O)c1ccc(NC(=O)Nc2ccc(F)cc2)cc1 | inactive
NC(=O)C(O[C@@H]1O[C@H](CO[C@@H]2O[C@H](CO)[C@@H](O)[C@H](O)[C@H]2O)[C@@H](O)[C@H](O)[C@H]1O)c1ccccc1 (stereo partly drawn) | inactive [at 17.4 µM]
C/C=C/C=C/C1=C2C(=O)C3(C)C4C(C(=O)CC(O)/C=C/C)=C(O1)C1(C)C2C2(C)OC1(O)C4(C)OC23O (stereo not drawn) | inactive [at 17.4 µM]
CC1(C)CCC[C@@]2(C)[C@H]1[C@H](O)C=C1COC(=O)[C@@]12O | inactive
